# Values quoted from earlier work, collected in PubChem BioAssay AID977608.
# Hit rate of the full screen: of about 4,300 compounds, about 4,300 (100%) were called active. The limit is not given here; nearly all actives have IC50 up to about 1400 µM. So high a share suggests a set chosen from earlier hits. Some of the results follow. Where a SMILES comes first, the peptide text is derived from it. [ ]: non-standard residue; d: D form. The star is where a group is joined. Thr(P(OH)3+) = C[C@@H](O[P+](O)(O)O)[C@H](N)C(=O)O; Pentanoyl(5-cHex) = O=C(CCCCC1CCCCC1)*; Ahx = NCCCCCC(=O)O
# Assay: literature IC50 values for PDB complexes, PDB-derived complexes (AID 977608)
# Details: PDB protein-ligand complexes
smiles,measurement,setting,value
O=C(C[P+](O)(O)O)OC1[C@@H](O[P+](O)(O)O)[C@H](O[P+](O)(O)O)C(O[P+](O)(O)O)[C@H](O[P+](O)(O)O)[C@H]1O[P+](O)(O)O (stereo not given in full),IC50,"protein: Inositol hexakisphosphate and diphosphoinositol-pentakisphosphate kinase 2 PPIP5K2, PDB entry 4nzm",0.14 µM (active)
O=C(C[P+](O)(O)O)OC1[C@@H](O[P+](O)(O)O)[C@H](O[P+](O)(O)O)C(OCc2ccccc2)[C@H](O[P+](O)(O)O)[C@H]1O[P+](O)(O)O (stereo not given in full),IC50,"protein: Inositol hexakisphosphate and diphosphoinositol-pentakisphosphate kinase 2 PPIP5K2, PDB entry 4nzn",0.42 µM (active)
CCCCCCCNCC([P+](O)(O)O)[P+](O)(O)O,IC50,"protein: Farnesyl pyrophosphate synthase, PDB entry 4dwg",0.058 µM (active)
CCCNCC([P+](O)(O)O)[P+](O)(O)O,IC50,"protein: Farnesyl pyrophosphate synthase, PDB entry 4dxj",0.038 µM (active)
CCCCCNCC([P+](O)(O)O)[P+](O)(O)O,IC50,"protein: Farnesyl pyrophosphate synthase, PDB entry 4dwb",1.84 µM (active)
CCCCCCNCC([P+](O)(O)O)[P+](O)(O)O,IC50,"protein: Farnesyl pyrophosphate synthase, PDB entry 4e1e",0.49 µM (active)
CC(=O)N[C@H]1[C@@H](O[P+](O)(O)O[P+](O)(O)OC[C@H]2O[C@@H](n3ccc(=O)[nH]c3=O)[C@H](O)[C@@H]2O)O[C@H](CO)[C@@H](O)[C@@H]1O[C@H](C)C(=O)N[C@@H](C)C(=O)N[C@H](CCC(=O)N[C@@H](CSCCc1cn([C@@H]2[C@H](O)[C@@H](CO[P+](O)(O)O[C@H]3[C@@H](O)[C@H](n4ccc(N)nc4=O)O[C@@H]3CO[P+](O)(O)O[C@H]3[C@@H](O)[C@H](n4ccc(N)nc4=O)O[C@@H]3COP(O)O)O[C@H]2n2cnc3c(N)ncnc32)nn1)C(=O)N[C@H](C)C(=O)N[C@H](C)C(=O)O)C(=O)O,IC50,"protein: FemX, PDB entry 4ii9",0.93 µM (active)
CN(Cc1cnc2c(n1)C(N)NC(N)N2)c1ccc(C(=O)N[C@@H](CCC(=O)O)C(=O)O)cc1 (stereo not given in full),IC50,"protein: Lactobacillus casei dihydrofolate reductase, PDB entry 1ao8",0.006 µM (active)
NCC[C@H](C1CC=CC1)n1cc(-c2ncnc3[nH]ccc23)cn1,IC50,"protein: Proto-oncogene tyrosine-protein kinase Src, PDB entry 4u5j",2.93 µM (active)
CC(C)COC(=O)N[C@H](CC=O)c1ccccc1,IC50,"protein: RHOMBOID PROTEASE GLPG, PDB entry 3zmj",11.7 µM (active)
O=CC[C@@H](NC(=O)OC1CCCC1)c1ccccc1,IC50,"protein: RHOMBOID PROTEASE GLPG, PDB entry 3zmh",5.27 µM (active)
O=CC[C@@H](NC(=O)Oc1ccccc1)c1ccccc1,IC50,"protein: RHOMBOID PROTEASE GLPG, PDB entry 3zmi",1.12 µM (active)
same,IC50,"protein: RHOMBOID PROTEASE GLPG, PDB entry 3zot",1.12 µM (active)
CSCC[C@H](NC(=O)[C@@H](NC(=O)[C@H](CO)NC(=O)[C@H](Cc1cnc[nH]1)NC(=O)[C@H](CC(C)C)NC(=O)[C@@H]1CCCN1C(=O)CC12CC3CC(CC(C3)C1)C2)[C@@H](C)O[P+](O)(O)O)C(N)=O (HELM PEPTIDE1{[O=C(CC12CC3CC(CC(C3)C1)C2)[*:2]].P.L.H.S.[C[C@@H](O[P+](O)(O)O)[C@H](N[*:1])C(=O)[*:2]].M.[am]}$$$$V2.0),IC50,"protein: Serine/threonine-protein kinase PLK1, PDB entry 4lkl",0.82 µM (active)
CSCC[C@H](NC(=O)[C@@H](NC(=O)[C@H](CO)NC(=O)[C@H](Cc1cnc[nH]1)NC(=O)[C@H](CC(C)C)NC(=O)[C@@H]1CCCN1C(=O)CCCCCNC(=O)CCCCC1CCCCC1)[C@@H](C)O[P+](O)(O)O)C(N)=O ({Pentanoyl(5-cHex)-Ahx}-PLHS[Thr(P(OH)3+)]M-NH2),IC50,"protein: Serine/threonine-protein kinase PLK1, PDB entry 4lkm",0.46 µM (active)
Cc1[nH]c2ccccc2c1CCNC(=O)c1ccccc1F,IC50,"protein: Arp2/3 complex, PDB entry 3ukr",12 µM (active)
NC1CCC(Nc2nccc(-c3cccnc3Oc3ccc(NS(=O)(=O)c4ccccc4)c4ccccc34)n2)CC1 (stereo not given),IC50,"protein: Mitogen-activated protein kinase 10 JNK3, PDB entry 4u79",0.4 µM (active)
COc1ccc(OC)c(NC(=O)COc2ccccc2[P+](O)(O)O)c1,IC50,"protein: 14-3-3 protein sigma, PDB entry 3t0m",116 µM (active)
COc1cccc(NC(=O)COc2ccccc2[P+](O)(O)O)c1,IC50,"protein: 14-3-3 protein sigma, PDB entry 4dho",118 µM (active)
O=C(COc1ccccc1[P+](O)(O)O)Nc1cccc(Cl)c1,IC50,"protein: 14-3-3 protein sigma, PDB entry 4dhq",32 µM (active)
O=C(COc1ccccc1[P+](O)(O)O)Nc1cc(Cl)cc(Cl)c1,IC50,"protein: 14-3-3 protein sigma, PDB entry 4dhs",16 µM (active)
O=C(COc1ccccc1[P+](O)(O)O)Nc1cccc(C(F)(F)F)c1,IC50,"protein: 14-3-3 protein sigma, PDB entry 4dhm",165 µM (active)
NC1=N[C@@]2(c3cc(NC(=O)c4ccc(F)cn4)ccc3F)COC[C@H]2CS1,IC50,"protein: Beta-secretase 1 BACE1, PDB entry 4x7i",0.0203 µM (active)
Cc1nc(-c2ccccn2)nc(N[C@H](Cc2ccccc2)C(N)=O)c1Cl,IC50,"protein: Methionine aminopeptidase 1, PDB entry 4iku",1.79 µM (active)
CCC(C)(C)c1nn(CCO)c2c1NC(c1ccc(-n3ccnc3C)cc1)CNC2=O (stereo not given),IC50,"protein: cGMP-dependent 3',5'-cyclic phosphodiesterase, PDB entry 4jib",0.045 µM (active)
CC(C)C[C@H](NC(=O)OCc1ccccc1)C(=O)N[C@H](CO)C[C@@H]1CCNC1=O,IC50,"protein: 3C-like proteinase, PDB entry 4f49",0.82 µM (active)
same,IC50,"protein: Genome polyprotein, PDB entry 4dcd",1.77 µM (active)
COC(=O)N[C@@H](CC(C)C)C(=O)N[C@H](CO)C[C@@H]1CCNC1=O,IC50,"protein: 3C-like protease, PDB entry 3ur9",0.49 µM (active)
CC(C)C[C@H](NC(=O)OCc1ccccc1)C(=O)N[C@@H](CC(C)C)C(=O)N[C@@H](CC(C)C)[C@@H](O)[C@H](C)CO,IC50,"protein: Proteasome subunit alpha CP, PDB entry 4no9",0.015 µM (active)
CC[C@H](C)[C@H](CO)[C@@H](O)C(=O)N[C@H]1C[C@H]1C[C@@H](CCc1ccccc1)NC(=O)[C@H](C)NC(=O)OCc1ccccc1,IC50,"protein: Proteasome, PDB entry 4j70",5.7 µM (active)
c1cc2cnc3ccsc3c2cn1,IC50,"protein: DUAL SPECIFICITY PROTEIN KINASE TTK, PDB entry 4bi1",69.1 µM (active)
c1cc2cnc3sccc3c2cn1,IC50,"protein: DUAL SPECIFICITY PROTEIN KINASE TTK, PDB entry 4bhz",53.5 µM (active)
c1cc2c(cn1)cnc1sccc12,IC50,"protein: DUAL SPECIFICITY PROTEIN KINASE TTK, PDB entry 4bi2",94.1 µM (active)
Cc1cccc2c1CCN(C(=O)[C@@H]1CCCC[C@@H]1C(=O)O)[C@@H]2CN1Cc2ccccc2C1=O,IC50,"protein: Kelch-like ECH-associated protein 1, keap1 kelch domain, PDB entry 4l7d",0.75 µM (active)
O=C(O)[C@H]1CCCC[C@H]1C(=O)N1CCc2ccccc2[C@H]1CN1Cc2ccccc2C1=O,IC50,"protein: Kelch-like ECH-associated protein 1, keap1 kelch domain, PDB entry 4n1b",1.1 µM (active)
